Screening results as filed in PubChem.
Pf Dd2 inh: inhibitors of Plasmodium falciparum Dd2 growth; P. falciparum Dd2 growth, SYBR Green, 72 h; Potency, µM (titrated, usually from 28.9 µM), inactives show top-dose activity, negative = inhibition, hits mostly inhibitors; actives 4.3% (n = 120,000); AID 1347417; active means well fitted inhibition curve with a large enough effect;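 further: plate controls were DMSO vehicle for no effect and reference drug for full effect; nearly all actives have a fitted effect of over 65% in size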
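Readout: SYBR Green fluorescence, 485 nm excitation, 535 nm emission, after ~16 h lysis at 37C. Before that, Dd2-infected red cells (2.5% hematocrit) grew 72 h with compound, 29 uM top final concentration.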
* = called active by the depositor; i = inactive; [ ] = another dose, or the depositor's remark. Only a selection was taken, and hits are over-represented in it overall. Potency means the concentration at half of the fitted maximal effect.

SMILES	Pf Dd2 inh
CC(=O)c1ccc(NC(=O)NC[C@H]2C[C@@H]3CCN2C[C@@H]3c2cc(-c3cccs3)nc(C)n2)cc1	i
CN1CCNc2nc(COc3ccccc3OC(F)(F)F)n(Cc3ccccc3)c2C1=O	i
O=C(NC1CCN(c2nnc3ccccn23)CC1)c1ccc(Cl)s1	-16%
Cc1cccc([S+](=O)([O-])N(C)Cc2cccn2C)c1	-7%[44.1 µM]
C=CCN1CCN(C(=O)CCc2nc(C3CCCN3C(=O)NCC)no2)CC1 (stereo not given)	-1%
CC1=NOC2(CCN(C(=O)c3ccccc3)CC2)C1	13%[44.1 µM]
O=C(NCC1CCNC1)C1CCN(c2nc(-c3ccccc3)nc3c2CCC3)CC1 (stereo not given)	i
O=C(O)c1ccc(CC2CCN(C(=O)c3cccc(-n4cccn4)c3)C2)cc1 (stereo not given)	-5%
Cc1ccc(C(=O)N2CCCCCCNC(=O)[C@@H]3C[C@@H](C(=O)N4CCc5ccccc5C4)C[C@@H]32)s1	7.9µM*
O=C1NN=C(c2cccnc2)C12CCN([S+](=O)([O-])c1cccc(C(F)(F)F)c1)CC2	-19%
COCCC(=O)N1CCC2(CC1)NCCc1c2[nH]c2ccc(OC)cc12	-19%
COc1cc2c(cc1OCc1ccccc1)NC(=O)C21CCN(c2ncccn2)CC1	4.5µM*
CCOc1ccc(CN(CCc2ccc3c(c2)OCO3)Cc2cc(OC)ccc2O)cc1	0.71µM*
CC(=O)c1ccc(NC(=O)c2cc3sccc3n2Cc2ccc(F)cc2)cc1	-12%
Cc1oc2c(c1C(=O)NC1CCCN(c3ncccn3)C1)C(=O)CCC2 (stereo not given)	-21%
Cc1nc(-c2ccc(F)cc2)cc([C@H]2CN3CC[C@H]2C[C@@H]3CNS(=O)(=O)Cc2ccccc2)n1	i
COc1ccc(NC(=O)C2Cc3ccccc3CN2S(=O)(=O)c2ccccc2)cc1OC (stereo not given)	-25%
CCc1cc(N2CCC3(CCCN(C)C3=O)C2)nc(N2CCCC2)n1 (stereo not given)	-29%
COc1cc(CN2CCCC(COc3ccccc3C(=O)N3CCCC3)C2)ccc1O (stereo not given)	i
CCCC(=O)N1Cc2ccccc2CC2(CCN(Cc3cccnc3)C2)C1 (stereo not given)	11µM*
CCNC(=O)CN1CCCC(CNC(=O)c2cccc(C(F)(F)F)c2)C1 (stereo not given)	-19%
CSc1ccc(CNC(=O)C2CCN(c3cc(C(F)(F)F)ncn3)CC2)cc1	i
CCN1CCN(c2cc(C)c3cc(NC(=O)c4ccc(OC)c(OC)c4)ccc3n2)CC1	2.8µM*
Fc1cccc(Cc2noc(-c3nc(-c4ccc5c(c4)OCO5)no3)n2)c1	-4%
O=C(NCCc1noc(C2CC2)n1)c1n[nH]c2ccccc12	-16%
SMILES	Pf Dd2 inh
C=CCNC(=O)c1cccc2c(C)nnn12	6%[44.1 µM]
CCCS(=O)(=O)N1CCC(N2CCCC(C(=O)N3CCOCC3)C2)CC1 (stereo not given)	0%
O=C(c1ccc2[nH]ccc2c1)N1CCC2(CC1)N=C(c1cccc(Br)c1)NO2	i
O=C1CC(c2ccccc2)N(Cc2ccncc2)CCCNCCN1 (stereo not given)	-14%
O=C1COCCN1c1cc(-c2cnc3[nH]ccc3c2)cn2cncc12	4%[44.1 µM]
COc1ccc(NC(=O)OC[C@H]2C[C@@H]3CCN2C[C@@H]3c2cc(-c3ccccc3OC)nn2C)cc1	-26%
CCCCc1nn(CC(=O)N(C)Cc2ccc(C)o2)c(=O)n1CC	9%
O=C(/C=C/c1ccccc1)Nc1nc2n(n1)C(c1ccc(F)cc1)C=C(c1ccccc1)N2 (stereo not given)	10µM*
CCN1c2cc(C(=O)Nc3ccccc3)ccc2C(=O)N2CCCCCC21 (stereo not given)	-4%
CN(Cc1cc(C[C@@H]2C[C@H](NCc3ccccn3)C2(C)C)no1)c1ccccc1	-23%[44.1 µM]
CCC(CC)NC(=O)CC1CCCN(c2cnn(CC)c(=O)c2)C1 (stereo not given)	-9%
O=C(CN1CCCc2nc(C3CC3)ncc2C1=O)NCCc1c[nH]c2ccccc12	10µM*
O=C(c1ccc(C2CCCNC2)cc1)N1CCCN(c2ncccn2)CC1 (stereo not given)	-2%
COCCN1CC(CO)C2(CCN(C(=O)c3nccc4ccccc34)CC2)C1 (stereo not given)	6%
c1ccc(-c2nc(C3CCNC3)no2)cc1 (stereo not given)	37%[5.79 µM]
CCCC1=Nc2cc(C(=O)NCc3ccccc3)ccc2Sc2ccccc21	11µM*
CCOc1ccc(Nc2sc(C(=O)c3cccc(OC)c3)c(N)c2S(=O)(=O)c2ccccc2)cc1	i
Cc1ccc(C)c(NC(=O)CSc2nc(-c3ccccc3)c(C#N)c(=O)[nH]2)c1	21%
CC(C)CC(=O)N1CCCCCC1CN1CCC(C)CC1 (stereo not given)	i
CC(=O)Nc1ccc(C(=O)N2CCC3(CC2)N=C(c2ccccc2)NO3)cc1	3%
COCCNC(=O)CN1CCCc2nc(C3CC3)ncc2C1=O	19%
O=C(CCC1N=C2c3ccccc3N=C(SCc3cccc(Cl)c3)N2C1=O)NCCc1ccccc1 (stereo not given)	38%
CSc1nn(CC(=O)Nc2ccccc2F)c(N)c1S(=O)(=O)c1ccccc1	11%
COc1ccc(-c2cnc3n[nH]c(-c4sccc4C)c3n2)cc1OC	-15%[44.1 µM]
Cc1noc(C)c1S(=O)(=O)N(CC(=O)Nc1ccc(C(F)(F)F)cc1)c1ccc(C(C)C)cc1	11µM*
SMILES	Pf Dd2 inh
Cn1cc(CCC(=O)N[C@@H]2CCOC[C@H]2Oc2ccc(C(=O)O)cc2)cn1	7%
O=C1NC2(CCCN([S+](=O)([O-])c3ccccc3)C2)Oc2ccccc21 (stereo not given)	1%
O=C(CCc1ccccc1)NC1CCN(c2nnc3ccccn23)CC1	-13%
Cc1ccc(C)c(CN2C(=O)c3ccccc3Sc3ccc(C(=O)NCCCOC(C)C)cc32)c1	-16%
COc1cc2c(cc1OCc1ccccc1)N(C(=O)c1ccccc1OC)CC21CCN(C)CC1	4µM*
COc1ccc(Cl)cc1NC(=O)c1oc2ccc(S(=O)(=O)N3CCCCC3)cc2c1C	41%
Cc1ccc(Cn2nnc(C(=O)Nc3ccc(F)c(F)c3)c2N)cc1	0.89µM*
COc1ccc(-n2c(CCN)n[nH]c2=O)c(C)c1	4%
CS(=O)(=O)NC[C@H]1O[C@@H](CC(=O)N2CCN(c3ccccn3)CC2)[C@H](O)[C@@H]1O	i
O=C(Nc1ccc(Cl)c(C(F)(F)F)c1)c1ccc2c(c1)CCN2S(=O)(=O)c1ccccc1	8.9µM*
COCCOC1CCN(C(=O)c2ccc3oc(-c4cccc(F)c4)nc3c2)CC1	-6%
Cc1cccc(NC(=O)CC2CCCN(c3cnn(C)c(=O)c3)C2)c1 (stereo not given)	i
O=C(CN1CCCc2nc(C3CC3)ncc2C1=O)NCCCN1CCOCC1	13%
Cc1ccsc1C(=O)N1CCn2c(nnc2[C@@H]2C[C@@H](O)CN2Cc2ccccc2)C1	i
Cn1c(=O)c2c(-c3cccc(Br)c3)n(C(C)(C)CO)cc2n(C)c1=O	-5%
Cn1cc(CN2CCC(C(O)c3cccnc3)CC2)c(-c2ccc(C3CCCCC3)cc2)n1 (stereo not given)	-8%
